Rows were chosen to be rich in hits. Some 3.6% of all compounds tested hit in one or more screens of this group.
Pf apPOL block: Pf-apPOL DNA polymerase inhibition; Recombinant Pf-apPOL, molecular beacon fluorescence, 1.5 h; inhibition, % at 10 µM; actives 0.25% (n = 210,000); AID 1794808
mHTT-CaM PPI inh: mHTT-calmodulin interaction abrogation | P42858 | AlphaScreen His-mHTT/GST-CaM binding, luminescence | inhibition, % at 15 µM | actives 3.6% (n = 190,000) | AID 1671202;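 further: 0% = both proteins with DMSO and 100% = one protein alone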
Target sequence (P42858 whole entry, looked up, stated change not applied): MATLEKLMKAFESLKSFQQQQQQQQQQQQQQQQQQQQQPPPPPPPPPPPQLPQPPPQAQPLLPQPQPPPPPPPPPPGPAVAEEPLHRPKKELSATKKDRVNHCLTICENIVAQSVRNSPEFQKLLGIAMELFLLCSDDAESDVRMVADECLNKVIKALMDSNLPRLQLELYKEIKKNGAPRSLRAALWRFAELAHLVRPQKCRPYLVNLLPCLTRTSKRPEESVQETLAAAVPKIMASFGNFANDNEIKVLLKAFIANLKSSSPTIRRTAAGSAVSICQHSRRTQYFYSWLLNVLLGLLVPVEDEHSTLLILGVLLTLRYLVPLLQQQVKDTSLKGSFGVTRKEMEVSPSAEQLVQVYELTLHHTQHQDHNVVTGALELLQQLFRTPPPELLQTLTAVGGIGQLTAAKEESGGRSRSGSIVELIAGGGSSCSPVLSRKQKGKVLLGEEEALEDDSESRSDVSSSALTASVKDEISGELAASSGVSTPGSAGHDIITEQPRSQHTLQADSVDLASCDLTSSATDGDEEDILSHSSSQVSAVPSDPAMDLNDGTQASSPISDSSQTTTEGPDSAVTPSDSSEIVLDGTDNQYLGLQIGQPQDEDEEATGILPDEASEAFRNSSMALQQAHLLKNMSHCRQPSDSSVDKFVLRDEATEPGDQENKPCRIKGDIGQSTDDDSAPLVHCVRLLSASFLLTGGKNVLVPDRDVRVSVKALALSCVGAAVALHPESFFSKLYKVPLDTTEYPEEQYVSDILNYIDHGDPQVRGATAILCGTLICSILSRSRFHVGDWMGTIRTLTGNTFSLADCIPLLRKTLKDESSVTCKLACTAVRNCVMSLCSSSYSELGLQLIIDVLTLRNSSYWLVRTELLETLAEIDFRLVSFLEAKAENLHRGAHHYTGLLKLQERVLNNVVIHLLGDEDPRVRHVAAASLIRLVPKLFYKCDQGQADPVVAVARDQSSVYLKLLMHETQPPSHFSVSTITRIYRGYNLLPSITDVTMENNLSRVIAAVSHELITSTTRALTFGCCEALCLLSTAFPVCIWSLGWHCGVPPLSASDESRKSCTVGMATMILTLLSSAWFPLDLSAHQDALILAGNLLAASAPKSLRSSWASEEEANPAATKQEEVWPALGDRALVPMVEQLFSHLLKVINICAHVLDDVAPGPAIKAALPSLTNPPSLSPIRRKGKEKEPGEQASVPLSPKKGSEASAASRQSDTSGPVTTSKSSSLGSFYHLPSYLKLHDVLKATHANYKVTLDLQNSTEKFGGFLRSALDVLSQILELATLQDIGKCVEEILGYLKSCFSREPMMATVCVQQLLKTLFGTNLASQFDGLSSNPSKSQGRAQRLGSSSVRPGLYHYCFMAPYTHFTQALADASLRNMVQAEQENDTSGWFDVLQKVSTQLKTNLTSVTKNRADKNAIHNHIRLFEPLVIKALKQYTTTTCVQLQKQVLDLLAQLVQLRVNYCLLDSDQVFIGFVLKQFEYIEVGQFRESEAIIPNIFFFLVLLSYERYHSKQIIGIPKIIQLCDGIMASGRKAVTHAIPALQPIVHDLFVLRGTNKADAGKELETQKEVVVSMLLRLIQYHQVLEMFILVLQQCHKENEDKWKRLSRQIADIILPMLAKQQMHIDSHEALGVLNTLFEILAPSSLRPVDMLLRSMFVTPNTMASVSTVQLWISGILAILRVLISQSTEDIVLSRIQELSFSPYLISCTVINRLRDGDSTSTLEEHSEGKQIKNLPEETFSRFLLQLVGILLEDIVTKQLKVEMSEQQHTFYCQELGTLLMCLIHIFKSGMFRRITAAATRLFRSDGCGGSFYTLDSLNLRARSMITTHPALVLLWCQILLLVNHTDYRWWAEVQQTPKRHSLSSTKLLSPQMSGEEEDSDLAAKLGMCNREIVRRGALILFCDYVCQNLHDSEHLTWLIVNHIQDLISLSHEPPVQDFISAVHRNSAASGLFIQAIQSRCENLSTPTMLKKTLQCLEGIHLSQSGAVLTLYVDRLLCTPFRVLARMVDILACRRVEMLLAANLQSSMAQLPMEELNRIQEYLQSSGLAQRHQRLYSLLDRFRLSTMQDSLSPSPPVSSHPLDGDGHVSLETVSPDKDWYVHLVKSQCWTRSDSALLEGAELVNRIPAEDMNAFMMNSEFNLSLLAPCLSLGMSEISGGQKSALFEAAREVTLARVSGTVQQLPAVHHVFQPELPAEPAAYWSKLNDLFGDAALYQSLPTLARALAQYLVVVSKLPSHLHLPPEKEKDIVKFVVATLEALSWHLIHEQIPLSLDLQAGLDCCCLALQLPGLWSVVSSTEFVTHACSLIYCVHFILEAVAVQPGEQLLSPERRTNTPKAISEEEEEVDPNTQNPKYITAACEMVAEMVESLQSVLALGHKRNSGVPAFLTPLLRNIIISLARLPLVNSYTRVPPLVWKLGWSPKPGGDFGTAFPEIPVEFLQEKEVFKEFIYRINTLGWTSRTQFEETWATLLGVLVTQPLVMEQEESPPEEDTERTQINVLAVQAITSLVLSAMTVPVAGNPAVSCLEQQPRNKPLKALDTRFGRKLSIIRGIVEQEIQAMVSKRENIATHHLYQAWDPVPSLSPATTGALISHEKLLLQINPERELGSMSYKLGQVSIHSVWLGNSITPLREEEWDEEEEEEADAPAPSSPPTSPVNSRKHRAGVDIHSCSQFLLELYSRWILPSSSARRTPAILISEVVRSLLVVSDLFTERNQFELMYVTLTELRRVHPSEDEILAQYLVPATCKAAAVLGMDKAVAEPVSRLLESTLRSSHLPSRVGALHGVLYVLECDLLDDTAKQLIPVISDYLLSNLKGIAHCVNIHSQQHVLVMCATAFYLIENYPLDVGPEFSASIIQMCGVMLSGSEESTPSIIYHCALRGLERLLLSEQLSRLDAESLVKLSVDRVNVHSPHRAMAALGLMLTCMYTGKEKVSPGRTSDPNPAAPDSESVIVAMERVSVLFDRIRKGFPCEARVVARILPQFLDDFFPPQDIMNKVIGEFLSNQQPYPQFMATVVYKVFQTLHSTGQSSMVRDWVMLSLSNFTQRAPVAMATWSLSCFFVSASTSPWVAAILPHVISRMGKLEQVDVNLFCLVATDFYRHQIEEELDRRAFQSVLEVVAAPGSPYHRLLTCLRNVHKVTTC
An asterisk follows results filed as active; . = no result shown; ! = not confirmed by another sample. No stated cut-off is given here; in the data, active means inhibition above about 50%; inactive means the rest.

SMILES | Pf apPOL block | mHTT-CaM PPI inh
CCC(C)c1ccc(OC2OC(CO)C(O)C(O)C2NC(C)=O)cc1 (stereo not given) | -12.6 | .
N=C1S/C(=C\c2ccc(-c3cccc(C(=O)O)c3)o2)C(=O)N1c1nonc1N | -1.1 | 47.0
O=C(Nc1cccc(Br)c1)Nc1c[nH]c2ccccc12 | 4.6 | 39.7
CC(=O)NC(=O)c1cc2ccccc2oc1=Nc1cccc(C#N)c1 | -1.0 | 5.0
Brc1csc(CN2CCc3nc(Nc4ccccc4)ncc3C2)c1 | 0.7 | 0.2
Cn1cnc2cc(CNC(=O)c3ccc4cc[nH]c4c3)ccc21 | -1.4 | -1.7
COc1ccc(C2CC(=O)C3=C(C2)Nc2ccccc2NC3c2ccc(Cl)cc2)cc1OC (stereo not given) | 3.3 | 36.0
COc1cc(CN2CCc3nc(Nc4ccccc4F)ncc3C2)cc(OC)c1OC | -4.1 | 14.8
COc1ccc(/C=C2\C=C(c3ccccc3)N(c3ccc(N(C)C)cc3)C2=O)cc1 | 2.4 | 36.0
CN(C)CCNC(=O)CN1C(=O)/C(=C/c2ccc(Cl)cc2)Sc2ccccc21 | 5.0 | 20.0
CCCn1c(C(=O)N(C)Cc2ccccc2)cc2sc(C)cc21 | -11.7 | 91.1*
O=C(Oc1ccc2c(c1)OC(=CC1=Cc3ccccc3OC1)C2=O)c1cccs1 | -2.5 | 78.7*
COc1ccccc1C1Oc2ccccc2C2=C1C(c1ccc(C)cc1)n1ncnc1N2 (stereo not given) | -0.7 | 15.0
CC(C)c1ccc(/C=C2\Sc3ccccc3C2=O)cc1[N+](=O)[O-] | -1.5 | 40.0
CS(=O)(=O)c1ccc(Sc2cccc3cccnc23)c([N+](=O)[O-])c1 | 1.0 | 4.3
Cc1ccc(-c2ccc(/C=C3\C(=O)NN(c4ccc(F)cc4)C3=O)o2)c([N+](=O)[O-])c1C | 6.4 | 40.0
C=C(C)COc1ccc2c(c1)OC(=Cc1cccc(OC)c1)C2=O | -6.6 | 72.9*
CCN1CC2=C(OC(N)=C(C#N)C2c2cccs2)/C(=C/c2cccs2)C1 (stereo not given) | . | 60.0*
CCc1ccc(-n2c(SCC(=O)NC(C)CC)nc3n[nH]c(C)c3c2=N)cc1 (stereo not given) | -3.1 | 91.0*
COc1ccc(CC(=O)Nc2ccccc2)cc1OC | -6.1 | -2.3
CN(C)C(=O)C1CCCN(c2cnn(C)c(=O)c2)C1 (stereo not given) | 0.2 | -6.6
Cc1ccc(NC2=C(n3nnc4ccccc43)C(=O)c3ccccc3C2=O)cc1 | 3.4 | 52.0*
O=C(CC1CCCCC1)NCc1ccc2[nH]c3c(c2c1)CCCC3 | -5.0 | 91.8*
CCC(C)c1ccc(OCCCN2CCN(C)CC2)cc1 (stereo not given) | -6.6 | 3.2
CN1CCN(C(=O)c2cc(=O)c3ccccc3o2)C2(CCCC2)C1 | -4.3 | -1.9
SMILES | Pf apPOL block | mHTT-CaM PPI inh
NC(=O)CNC(=O)C1CCCc2c1[nH]c1ccc(Cl)cc21 (stereo not given) | -7.2 | 10.2
COc1ccc(N=c2oc3ccc(Br)cc3cc2C(=O)Nc2nccs2)cc1 | -1.2 | 4.0
COc1ccccc1C(=O)N1CCC2(CC1)NC(=O)N(Cc1ccc(Cl)cc1)C2=O | -8.4 | 34.7
COCCn1cc2c3c(cccc31)CN(C(=O)c1cc(F)ccc1F)CC2 | -2.9 | 26.4
COc1ccc(NS(=O)(=O)c2ccc(NS(=O)(=O)c3ccc(F)cc3)cc2)cc1 | -17.3 | 1.1
COc1cc(C=C2SC(=S)N(CCCCC(C(=O)O)N3C(=O)C(=Cc4ccc(O)c(OC)c4)SC3=S)C2=O)ccc1O (stereo not given) | 61.7* | 49.2
c1ccc(CN2CCC(N3CCCCCC3)CC2)nc1 | -2.2 | 2.6
CCC(C(=O)N1CCc2c(c(-c3nnc(-c4ccccc4F)o3)nn2C)C1)c1ccccc1 (stereo not given) | -2.8 | 52.8*
Cn1nc(C(=O)NCc2ccc(Cl)cc2)c2c1CCN(C(=O)c1ccccc1F)C2 | 14.2 | 43.4
CCCNc1nc(C)nc2c1c(C)nn2-c1ccc(C)cc1 | 7.8 | -17.2
CCOc1ccc(NS(=O)(=O)c2ccc3c(c2)CC(C)N3C(C)=O)cc1 (stereo not given) | -0.9 | 4.0
Cc1ccc(NC(=O)Cn2cccc2-c2nnc(C3CC3)o2)cc1 | 0.5 | -4.6
CC(C)(C)c1nnc(NC(=O)c2ccc([N+](=O)[O-])cc2Cl)s1 | -6.0 | 2.6
Cn1c(=O)n(-c2ccc(S(N)(=O)=O)cc2)c(=O)n1C | -1.8 | 4.0
Cc1ccc(C)c(N2CCN(Cc3cc4c(cc3[N+](=O)[O-])OCO4)CC2)c1 | -6.6 | 32.1
COc1cc(/C=C2/SC(=Nc3ccccc3)NC2=O)ccc1OCC#N | -15.9 | 54.0*
CC1(C(=O)NCc2ccccc2)CCCN(S(=O)(=O)c2ccc(F)c(Cl)c2)C1 (stereo not given) | -0.3 | 65.6*
Cc1nc(-c2cccc(NC(=O)Cc3csc(Nc4ncccn4)n3)c2)cs1 | -2.7 | 41.3
Cc1cc2c(N3CCC(C(=O)Nc4ccc(C)c(F)c4)CC3)nccc2s1 | -0.7 | 6.9
COc1ccccc1C(=O)Oc1cc(C)[nH]c(=O)c1[N+](=O)[O-] | -6.4 | 8.5
CCCCC(=O)NC(c1ccc([N+](=O)[O-])cc1)c1ccc2cccnc2c1O (stereo not given) | 3.0 | 100.0*
Cc1ccc(Nc2nccc(C3CCCN(C(=O)C4CCC4)C3)n2)cc1 (stereo not given) | -3.5 | 46.6
CC(C)(C)NS(=O)(=O)c1ccc(NC(=O)c2ccccc2[N+](=O)[O-])cc1 | 5.4 | -4.5
Cc1cc(OCC(=O)N2CCCCC2CCN2CCCC2)ccc1Cl (stereo not given) | -10.3 | 13.5
CCCSc1nnc2c(n1)OC(c1cc(OC)c(O)c(OC)c1)Nc1ccccc1-2 (stereo not given) | -0.2 | -7.0
SMILES | Pf apPOL block | mHTT-CaM PPI inh
CCOc1ccc(NC(=O)C(c2ccccc2)c2ccccc2)c([N+](=O)[O-])c1 | -7.6 | 50.2*
COc1ccc(NC(=O)C2CCc3sc(C(=O)N4CCCCC4)cc3C2)c(OC)c1 (stereo not given) | 2.7 | 56.5*
COc1ccccc1C1CC(c2ccc(Cl)cc2)Nc2ncnn21 (stereo not given) | -3.3 | 54.0*
O=c1/c(=C/c2ccc(Br)c([N+](=O)[O-])c2)sc2nc3ccccc3n12 | 2.2 | -6.0
Nc1c(Cl)cc(Cl)cc1[N+](=O)[O-] | -3.8 | 2.4
Cc1nc2sccn2c1-c1csc(Nc2ccc([N+](=O)[O-])cc2)n1 | -1.1 | 10.0
CCC(=O)N1CCc2cn(CC(C)C)c3cccc(c23)C1 | -4.9 | 53.6*
COc1ccc(-c2ccc(OC)cc2C#N)cc1 | -9.6 | .
Cc1ccc(C2=N/C(=C\c3ccco3)C(=O)O2)cc1C | -4.4 | 1.0
N#Cc1cc2c(N)c(C(=O)Nc3ccccc3Oc3ccccc3)sc2nc1N | -1.3 | 81.0*
CC1(C)CC(=O)C2=C(C1)N=C1c3ccccc3C(=O)C1C2c1ccc(F)cc1 (stereo not given) | -1.5 | 62.0*
O=[N+]([O-])c1ccc2c(c1)OC1(CCCC1)O2 | -0.7 | -3.1
Clc1ccc(OCCCN2CCOCC2)cc1 | -2.5 | 0.7
COc1ccccc1/C=C1\N=C(c2ccc(OC)c(OC)c2)N(c2ccccc2)C1=O | -8.1 | -23.0
O=c1oc(C23CC4CC(CC(C4)C2)C3)nc2sc3c(c12)CCCC3 | 0.4 | -6.0
N=C1NC(=O)/C(=C/c2ccc(Cl)cc2Cl)S1 | 55.7* | 7.0

Screening data from PubChem BioAssay.
